Shown are actives, neighbours in structure and some others; about 1.2% of the full set was active somewhere.
GPR7 antagonist – GPR7 receptor antagonists, primary screen, cell-based, fluorescence, single concentration | Neuropeptides B/W receptor type 1 (Homo sapiens), P48145 | GPR7-expressing cells, fluorescence antagonist assay | inhibition, % at 4.4 µM | 290,000 compounds, 1.1% hits | AID 1861, 2009; in the data active means inhibition above about 16%, passing the limit was not always enough;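 further: cells stimulated with the agonist NPW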
Target sequence (P48145 whole entry, looked up): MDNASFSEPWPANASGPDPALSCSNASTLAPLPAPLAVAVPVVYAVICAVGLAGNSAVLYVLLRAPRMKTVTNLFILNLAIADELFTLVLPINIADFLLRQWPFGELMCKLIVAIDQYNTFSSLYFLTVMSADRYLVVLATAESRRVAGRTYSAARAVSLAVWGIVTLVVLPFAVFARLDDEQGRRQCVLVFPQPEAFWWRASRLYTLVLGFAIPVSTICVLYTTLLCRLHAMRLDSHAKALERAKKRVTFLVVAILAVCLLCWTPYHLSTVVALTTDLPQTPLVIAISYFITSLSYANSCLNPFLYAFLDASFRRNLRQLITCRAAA
GASC-1 inh – inhibitors of GASC-1 histone demethylase, primary screen, biochemical, fluorescence, DELFIA europium. Lysine-specific demethylase 4C (Homo sapiens), Q9H3R0. GST-JMJD2C(1-420) H3K9me3 demethylation. inhibition, % at 2.35 µM. 330,000 compounds, 0.069% hits;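 active means more than half of a compound's replicate wells show inhibition beyond 50%, single wells judged on their own value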;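 further: signal counts dimethyl H3K9 product captured on neutravidin plate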
pCIP destab – p/CIP-EGFP fusion destabilizers, primary screen, fluorescence, F442A cells | 16 h | Q05BA5 | decrease of EGFP signal, % at 10 µM | 290,000 compounds, 0.01% hits | AID 1984, 2009;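 active means EGFP signal decrease of at least 30% at 10 µM or well 3 SD below plate mean, unless failing retest; inactive means the rest, including hits failing retest or dose response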
VLA-4 inh – inhibition in human VLA-4 binding assay, primary screen, VLA-4 allosteric modulator project, MLPCN library, flow cytometry, VLA-4 expressing cells; inhibition, % (about 7 µM as worked out from the volumes in the protocol); Integrin alpha-4 (Homo sapiens), P13612; 330,000 compounds, 0.2% hits; ligand binding flow cytometry; in the data active means inhibition above about 50%
GPR7 antag conf – GPR7 receptor antagonists, confirmation, cell-based, fluorescence, single concentration; 2,400 compounds, 52% hits; inhibition, % at 4.4 µM; GPR7-expressing cells, calcium fluorescence antagonist mode; shares compounds with GPR7 antagonist; AID 1952, 2009; in the data active means inhibition above about 24%;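 further: stimulated with the GPR7 agonist NPW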
MCHR1 antag – MCHR1 antagonists in cells, counter-screen for GPR7 antagonist project, cell-based, fluorescence, human | inhibition, % at 4.4 µM | shares compounds with GPR7 antagonist | 2,400 compounds, 62% hits | MCHR1-expressing cells, fluorescence antagonist assay; in the data active means inhibition above about 22%
A number is an active result; n = inactive; x = not tested or not shown.

SMILES	GPR7 antagonist	GASC-1 inh	pCIP destab	VLA-4 inh	GPR7 antag conf	MCHR1 antag
CCn1c(COc2cccc(OC)c2)nnc1SCC(=O)NCC1CCCO1 (stereo not drawn)	25	n	n	n	n	n
Cc1c(C(=O)N2CCOCC2)sc2ncnc(N3CCc4ccccc4C3)c12	n	n	n	n	x	x
Cn1cnc([N+](=O)[O-])c1Sc1ccc(C(C)(C)C)cc1	27.4	n	n	n	38.0	26.3
CC(=O)Oc1cccc(N2C(=O)c3cccc4c([N+](=O)[O-])ccc(c34)C2=O)c1	60.4	n	n	n	54.3	35.9
O/N=C(/c1ccc(Cl)cc1)C1CC1c1ccccc1 (stereo not drawn)	34	n	n	n	n	n
O=C(COC(=O)/C=C/c1cccs1)Nc1ccc2ccccc2c1	n	n	n	n	x	x
COc1ccc(CN2C(=O)c3ccccc3C2C(=O)NC2CCCCCC2)c(OC)c1 (stereo not drawn)	33	n	n	x	n	34
Clc1ccc2c(NCc3ccco3)ncnc2c1	23	n	n	n	n	n
CN(C)S(=O)(=O)c1cccc(NC(=O)COc2ccc(C(=O)c3ccccc3)cc2)c1	32	n	n	n	33	60
Cc1cc(NC(=O)CSC2=NS(=O)(=O)c3ccccc3N2)no1	x	n	x	n	x	x
C=CCNS(=O)(=O)NC(=O)C1=C(N2CCCC2)COC1=O	x	x	x	n	x	x
N#Cc1c(NCCN)nc(NCc2ccccc2)c2c1CCN(Cc1ccccc1)C2	n	x	n	x	x	x
CCOC(=O)c1c(CSCc2ccccc2)oc2ccc(O)c(CN(C)C)c12	40	n	n	n	40	68
Cc1cc(NC(=O)Cn2c(=O)oc3ccc(Cl)cc32)no1	n	n	n	n	x	x
Cc1ccc(CCNC(=O)C2CC(=O)N(C3CCCCC3)C2)cc1 (stereo not drawn)	27.5	n	n	n	n	n
CCN(c1cccc(C)c1)S(=O)(=O)c1cccc2nsnc12	23	n	n	n	n	39
O=C(CNS(=O)(=O)c1ccc([N+](=O)[O-])cc1)N/N=C/c1ccc(O)cc1O	41	n	n	n	64	44
COc1ccc(C(CCNC(C)c2ccccc2)C(C)C)cc1 (stereo not drawn)	33	n	n	n	36	31
COc1ccc(NC(=O)C(C)N=C2NS(=O)(=O)c3ccccc32)cc1S(N)(=O)=O (stereo not drawn)	x	n	x	n	x	x
Cc1nc(C(F)(F)F)c(C(=O)N/N=C(\N)c2ccccn2)s1	n	n	n	n	x	x
COc1ccc2c(c1)C1(Nc3ccccc3-c3nc4ccccc4n31)C(=O)N2 (stereo not drawn)	n	n	n	n	x	x
CCOC(=O)C(CN1CCCC1)c1ccccc1 (stereo not drawn)	x	n	x	n	x	x
CC(C)(C)c1ccc(/C=C(\C#N)C(=O)NC2CC2)cc1	x	n	x	n	x	x
Cc1ncsc1CCOC(=O)c1cccc([N+](=O)[O-])c1	22	n	n	n	n	34
CC(=O)N1CCN(CC(=O)Nc2ccc3c(c2)CCC3)CC1	23	n	n	n	n	n
SMILES	GPR7 antagonist	GASC-1 inh	pCIP destab	VLA-4 inh	GPR7 antag conf	MCHR1 antag
C=C(CCC(=O)c1ccccc1)C(=O)c1ccccc1	45.8	n	n	n	86.1	78.5
CC(C)CN1CCCC(N2CCN(c3cccc(Cl)c3)CC2)C1 (stereo not drawn)	27.4	n	n	n	n	n
CN(C(=O)CN1C(=O)C2C3CC(C(Br)C3Br)C2C1=O)C1CCCCC1 (stereo not drawn)	23	n	n	n	39	n
CCOC(=O)N1CCN(C(=O)Cc2ccccc2OC)CC1	n	n	n	n	x	x
COc1ccc(CNc2nc(S(=O)(=O)c3ccccc3)c(Cl)s2)cc1OC	34.0	n	n	n	34.5	53.7
COc1ccc(OC)c2sc(N(CCCN(C)C)C(=O)CCS(=O)(=O)c3ccccc3)nc12	x	n	x	n	x	x
O=C(c1ccco1)N1CCN(C(=O)c2cc(Cl)nc3ccccc23)CC1	x	n	x	n	x	x
COc1ccc(S(=O)(=O)N2CCN(C(=O)CCNC(=O)c3ccccc3Cl)CC2)cc1	x	n	x	n	x	x
CCS(=O)(=O)N1CCC(C(=O)Nc2ccc3c(c2)CCC3)CC1	n	n	n	n	x	x
CN1C(C(=O)N2CCc3ccccc3C2)=CC(c2ccc(F)cc2)=NS1(=O)=O	30	n	n	n	n	25
Cn1c(=O)c2c(SCc3ccccn3)nc(-c3ccccc3)nc2n(C)c1=O	n	x	x	x	x	x
c1ccc2c(c1)OC(CCCN1CCCCC1)c1ccccc1S2 (stereo not drawn)	24.8	n	n	n	32.7	53.7
NS(=O)(=O)c1ccc(CCNCc2cc(Cl)ccc2OCc2ccccc2)cc1	28	n	n	n	27	57
Cc1cc2nc3c(=O)[nH]c(=O)[nH]c3nc2c([N+](=O)[O-])c1N	25.3	x	n	x	n	n
Cc1c(N)cccc1-c1nc2ccccc2[nH]1	n	n	n	n	x	x
O=C(COc1ccccc1)NCC(=O)Nc1cccc(S(=O)(=O)NC2=NCCC2)c1	n	n	n	n	x	x
CCOc1ccc(C2CC(c3ccccc3C)n3ncnc3N2)cc1 (stereo not drawn)	36.7	n	n	n	n	23.7
CCN(CC)C(=O)CSc1nc2c(sc(=S)n2Cc2ccco2)c(=O)n1-c1ccccc1	n	n	n	n	x	x
CCC(C)c1ccc(C(C)NC(=S)NC2CCCCC2)cc1 (stereo not drawn)	46	n	n	n	n	57
Cc1cnc(C(=O)N2CCN(c3ccc(C(F)(F)F)cn3)CC2)cn1	n	n	n	n	x	x
COCCOC(=O)c1[nH]c2c(c1C)C(=O)CC(c1cc(OC)ccc1OC)C2 (stereo not drawn)	n	n	n	n	x	x
COc1ccc(C(=O)NCc2ccc3c(c2)cc(C)n3C)cc1	23	n	n	n	n	n
O=S(=O)(NC1CC1)c1ccc(S(=O)(=O)N2CCc3ccccc32)cc1	22	n	n	n	n	29
CCC(C)c1ccccc1NC(=O)CN(C)CCOc1ccc(Cl)cc1 (stereo not drawn)	n	n	n	n	x	x
COc1ccccc1NC(=S)N1CCN(c2ccccn2)CC1	n	n	n	n	x	x
O=C(CCC1CCCN(C(=O)c2ccccc2Cl)C1)N1CCN(c2ccccn2)CC1 (stereo not drawn)	n	n	n	n	x	x
COc1ccc(CCNC(=O)[C@H](C)N2C(=O)N3CCc4c([nH]c5ccccc45)[C@@]3(C)C2=O)cc1	n	n	n	n	x	x
